PubChem BioAssay (NCI)
The panel holds about 83,000 compounds, 20% with a hit somewhere; the sample as a whole holds those more often.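 Plates (96-well) were seeded with cells, treated with compound at one concentration, and incubated for 48 hours before percent growth was determined.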 Unmarked numbers belong to inactive results. The source made the active and inactive calls. How the source made its calls: active means growth percent below 10; inactive means the rest.

Legend:
Assay in all cases: NCI-60 one-dose screen, 48 h (100 = growth as untreated, 0 = no growth, -100 = all killed)
Details in all cases: 10 µM unless noted
DU-145 prostate = system: DU-145 prostate
K-562 leukemia = system: K-562 leukemia
MALME-3M melanoma = system: MALME-3M melanoma
MDA-MB-231 breast = system: MDA-MB-231 breast
RXF 393 renal = system: RXF 393 renal
SF-268 CNS = system: SF-268 CNS
SF-295 CNS = system: SF-295 CNS
SF-539 CNS = system: SF-539 CNS
UACC-257 melanoma = system: UACC-257 melanoma
M14 melanoma = system: M14 melanoma

SMILES	growth (DU-145 prostate)	growth (K-562 leukemia)	growth (MALME-3M melanoma)	growth (MDA-MB-231 breast)	growth (RXF 393 renal)	growth (SF-268 CNS)	growth (SF-295 CNS)	growth (SF-539 CNS)	growth (UACC-257 melanoma)	growth (M14 melanoma)
O=C(Nc1ccc(Br)cc1)Nc1ccc(-c2ccc3c(c2)NC(=O)/C3=C\c2ccc[nH]2)cc1	27.9%	18.6%	61.6%	66.3%	25.3%	40.3%	22.9%	26.5%	75.4%	32.3%
NS(=O)(=O)c1ccc(Nc2nc(SCC(=O)c3ccc(F)cc3)nc3ccccc23)cc1	52.9%	24.1%	31.7%	51.7%	63.5%	46.8%	59.9%	53.2%	77.9%	56%
O=C(c1ccc(Cl)cc1)C1[C@H](c2ccccc2Cl)[C@@H](c2ccccc2)NC12C(=O)Nc1ccc(Br)cc12 (stereo not given in full)	-34.7% (active)	-43.2% (active)	-64.2% (active)	-95.4% (active)	-93.5% (active)	-45.1% (active)	-88.1% (active)	-85.2% (active)	-30.7% (active)	-88.5% (active)
COc1ccc(NC(=O)CSc2nnc(-c3ccc(-c4nc5ccc(Cl)cc5[nH]4)cc3)o2)cc1	8.29% (active)	13.3%	0.449% (active)	-30.2% (active)	-37% (active)	45.4%	43.8%	-91.1% (active)	29%	13.5%
CN1C(=O)C(O)(CC(=O)c2cc3ccccc3oc2=O)c2ccccc21 (stereo not given)	137%	72.7%	94.7%	91.8%	122%	98.8%	96.3%	93.3%	109%	94.2%
O=C(NN1C(=O)/C(=C/C=C/c2ccc([N+](=O)[O-])o2)SC1=S)c1ccncc1	-95% (active)	3.03% (active)	-91.7% (active)	-96.5% (active)	-93.6% (active)	-75.7% (active)	-82.8% (active)	-100% (active)	-86.7% (active)	-67.9% (active)
COC(=O)c1cc(C(=O)CBr)n2c1ccc1c3ccccc3ccc12	69.3%	43%	51.2%	69.8%	67%	74.7%	37.2%	43.6%	82.6%	69.5%
Cc1ccc(Cl)cc1NC(=O)N/C(N)=N/c1nc2ccccc2s1	-35% (active)	4.45% (active)	15.6%	-42.7% (active)	-28.5% (active)	15.4%	-49.6% (active)	-51.2% (active)	44.8%	-17.1% (active)
Cc1ccc(C2CC(c3ccc(S(=O)(=O)NCCNc4nc(N(C)C)nc(N5CCOCC5)n4)cc3)=Nc3c(N)nc(N)nc3N2)cc1 (stereo not given)	66%	22.8%	57.3%	31%	10.6%	45.2%	32.7%	43.8%	72.6%	44.7%
COc1ccc(-c2cc(C(=O)OCc3ccc(Br)cc3)nn2-c2ccc(S(C)(=O)=O)cc2)cc1OC	86.4%	79.9%	106%	70.5%	62%	66.5%	81.4%	72.4%	106%	114%
CCCCCCCOc1ccc(S(=O)(=O)Nc2ccc(C)c(F)c2C(=O)O)cc1	104%	88.4%	91.3%	96%	114%	101%	89.3%	102%	102%	96.4%
Cc1nc(N)ncc1-c1ccc2ncnc(N3CCc4cc(F)c(Cl)cc43)c2c1	47.3%	61.7%	91.9%	35.3%	14.6%	45.9%	84.9%	67%	105%	102%
O=C(NNC(=O)c1ccc(OCc2nc3ccc(Cl)cc3[nH]2)cc1)Nc1ccc(Cl)c(Cl)c1	73%	29.6%	6.73% (active)	44.1%	69.4%	85.6%	101%	43.3%	95.6%	56.4%
